From the supplement of paper PMC11732987, “Enantioselective OTUD7B fragment discovery through chemoproteomics screening and high-throughput optimisation” (Communications Chemistry, 2025)

Assays:
Assay in all cases: log2 ratio of Biotin-Ahx-Ub-VS probe labelling (fragment/DMSO); higher = less target engagement (more negative = stronger competition), active = hit call of the paper (q ≤ 0.05, log2 ratio ≤ -1)
Conditions in all cases: compound concentration: 200 uM; treatment time: 3 h
USP34 = USP34 (UniProt Q70CQ2)
In short: (§1)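 Triplicate samples of HEK293T lysate, 495 µg each, received fragment at 200 µM or vehicle for 3 h, followed by Biotin-Ahx-Ub-VS (0.5 µM final) for 1 h. After NeutrAvidin enrichment of labelled DUBs and LysC/trypsin digestion, peptides were run by diaPASEF LC-MS/MS. The values are average log2 fragment/vehicle ratios from global-median-normalised Spectronaut label-free quantities, tested by unpaired t-test on proteins having ≥2 unique peptides.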

USP36 = biological target: T1, USP36 (UniProt Q9P275)
T1 sequence (whole entry): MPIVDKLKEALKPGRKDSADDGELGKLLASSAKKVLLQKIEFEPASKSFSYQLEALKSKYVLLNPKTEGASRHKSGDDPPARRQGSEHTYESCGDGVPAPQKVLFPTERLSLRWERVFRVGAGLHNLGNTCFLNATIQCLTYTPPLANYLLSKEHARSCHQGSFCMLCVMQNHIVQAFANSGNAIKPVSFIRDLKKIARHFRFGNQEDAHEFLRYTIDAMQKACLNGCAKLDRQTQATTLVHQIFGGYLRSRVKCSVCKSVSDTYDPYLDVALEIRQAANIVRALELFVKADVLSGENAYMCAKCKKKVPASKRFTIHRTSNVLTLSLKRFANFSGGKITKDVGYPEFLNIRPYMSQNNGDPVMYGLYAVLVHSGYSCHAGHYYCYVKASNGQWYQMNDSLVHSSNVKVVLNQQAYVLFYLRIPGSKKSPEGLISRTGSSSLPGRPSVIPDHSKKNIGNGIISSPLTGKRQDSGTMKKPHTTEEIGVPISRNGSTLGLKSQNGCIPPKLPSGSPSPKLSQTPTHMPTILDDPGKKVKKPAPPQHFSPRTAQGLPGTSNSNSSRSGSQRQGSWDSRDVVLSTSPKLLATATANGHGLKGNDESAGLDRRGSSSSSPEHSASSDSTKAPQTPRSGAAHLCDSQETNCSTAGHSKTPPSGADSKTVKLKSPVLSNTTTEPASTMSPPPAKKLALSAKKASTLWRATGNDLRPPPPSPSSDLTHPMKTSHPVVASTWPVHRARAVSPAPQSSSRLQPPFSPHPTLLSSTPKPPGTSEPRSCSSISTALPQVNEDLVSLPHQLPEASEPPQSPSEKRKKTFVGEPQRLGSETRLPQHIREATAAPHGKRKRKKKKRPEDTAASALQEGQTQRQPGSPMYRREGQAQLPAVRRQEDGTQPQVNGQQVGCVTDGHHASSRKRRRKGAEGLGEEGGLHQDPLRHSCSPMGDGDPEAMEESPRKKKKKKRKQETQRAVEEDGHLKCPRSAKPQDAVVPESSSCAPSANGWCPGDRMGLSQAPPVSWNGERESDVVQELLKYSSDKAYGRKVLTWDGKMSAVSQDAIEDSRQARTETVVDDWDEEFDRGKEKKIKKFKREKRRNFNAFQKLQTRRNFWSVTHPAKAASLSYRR
In short: as §1

USP38 = biological target: T2, USP38 (UniProt Q8NB14)
T2 sequence (whole entry): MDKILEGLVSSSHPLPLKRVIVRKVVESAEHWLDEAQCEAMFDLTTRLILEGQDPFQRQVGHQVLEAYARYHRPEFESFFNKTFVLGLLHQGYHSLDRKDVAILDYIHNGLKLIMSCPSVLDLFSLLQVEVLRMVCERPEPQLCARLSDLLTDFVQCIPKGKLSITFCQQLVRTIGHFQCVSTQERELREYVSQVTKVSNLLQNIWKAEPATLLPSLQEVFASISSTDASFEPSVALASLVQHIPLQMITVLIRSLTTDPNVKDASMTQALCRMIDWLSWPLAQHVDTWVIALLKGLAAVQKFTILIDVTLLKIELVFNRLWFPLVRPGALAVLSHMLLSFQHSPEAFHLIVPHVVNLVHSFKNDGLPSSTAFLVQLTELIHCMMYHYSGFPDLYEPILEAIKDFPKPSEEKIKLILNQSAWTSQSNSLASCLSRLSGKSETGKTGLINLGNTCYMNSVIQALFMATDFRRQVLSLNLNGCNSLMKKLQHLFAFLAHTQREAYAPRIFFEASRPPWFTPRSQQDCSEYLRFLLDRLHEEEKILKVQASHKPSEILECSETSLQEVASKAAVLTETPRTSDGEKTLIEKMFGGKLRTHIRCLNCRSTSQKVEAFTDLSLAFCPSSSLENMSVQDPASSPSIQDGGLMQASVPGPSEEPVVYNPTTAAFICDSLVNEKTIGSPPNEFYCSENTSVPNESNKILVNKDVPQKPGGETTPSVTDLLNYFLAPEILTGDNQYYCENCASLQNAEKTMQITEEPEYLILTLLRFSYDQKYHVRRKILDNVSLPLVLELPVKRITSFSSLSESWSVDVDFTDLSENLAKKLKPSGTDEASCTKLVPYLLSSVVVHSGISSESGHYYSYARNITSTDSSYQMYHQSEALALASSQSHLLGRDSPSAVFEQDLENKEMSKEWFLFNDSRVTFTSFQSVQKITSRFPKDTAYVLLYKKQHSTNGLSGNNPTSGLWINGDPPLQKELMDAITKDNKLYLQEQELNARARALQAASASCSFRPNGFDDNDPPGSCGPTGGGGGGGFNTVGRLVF
In short: as §1

USP39 = biological target: T3, USP39 (UniProt Q53GS9)
T3 sequence (whole entry): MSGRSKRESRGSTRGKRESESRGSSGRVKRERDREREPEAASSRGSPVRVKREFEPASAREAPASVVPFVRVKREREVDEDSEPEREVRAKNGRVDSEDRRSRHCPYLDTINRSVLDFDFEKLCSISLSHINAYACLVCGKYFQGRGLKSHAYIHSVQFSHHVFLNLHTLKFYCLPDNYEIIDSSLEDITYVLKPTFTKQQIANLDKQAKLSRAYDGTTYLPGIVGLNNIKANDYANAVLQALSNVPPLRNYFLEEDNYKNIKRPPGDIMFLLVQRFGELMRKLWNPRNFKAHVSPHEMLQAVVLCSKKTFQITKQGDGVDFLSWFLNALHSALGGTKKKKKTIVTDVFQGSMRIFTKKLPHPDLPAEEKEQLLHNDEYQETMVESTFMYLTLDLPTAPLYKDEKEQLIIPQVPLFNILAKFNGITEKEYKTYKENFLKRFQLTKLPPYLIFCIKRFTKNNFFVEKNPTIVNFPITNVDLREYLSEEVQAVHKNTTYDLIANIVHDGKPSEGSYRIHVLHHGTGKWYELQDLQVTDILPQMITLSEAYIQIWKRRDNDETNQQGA
In short: as §1

USP4 = biological target: T4, USP4 (UniProt Q13107)
T4 sequence (whole entry): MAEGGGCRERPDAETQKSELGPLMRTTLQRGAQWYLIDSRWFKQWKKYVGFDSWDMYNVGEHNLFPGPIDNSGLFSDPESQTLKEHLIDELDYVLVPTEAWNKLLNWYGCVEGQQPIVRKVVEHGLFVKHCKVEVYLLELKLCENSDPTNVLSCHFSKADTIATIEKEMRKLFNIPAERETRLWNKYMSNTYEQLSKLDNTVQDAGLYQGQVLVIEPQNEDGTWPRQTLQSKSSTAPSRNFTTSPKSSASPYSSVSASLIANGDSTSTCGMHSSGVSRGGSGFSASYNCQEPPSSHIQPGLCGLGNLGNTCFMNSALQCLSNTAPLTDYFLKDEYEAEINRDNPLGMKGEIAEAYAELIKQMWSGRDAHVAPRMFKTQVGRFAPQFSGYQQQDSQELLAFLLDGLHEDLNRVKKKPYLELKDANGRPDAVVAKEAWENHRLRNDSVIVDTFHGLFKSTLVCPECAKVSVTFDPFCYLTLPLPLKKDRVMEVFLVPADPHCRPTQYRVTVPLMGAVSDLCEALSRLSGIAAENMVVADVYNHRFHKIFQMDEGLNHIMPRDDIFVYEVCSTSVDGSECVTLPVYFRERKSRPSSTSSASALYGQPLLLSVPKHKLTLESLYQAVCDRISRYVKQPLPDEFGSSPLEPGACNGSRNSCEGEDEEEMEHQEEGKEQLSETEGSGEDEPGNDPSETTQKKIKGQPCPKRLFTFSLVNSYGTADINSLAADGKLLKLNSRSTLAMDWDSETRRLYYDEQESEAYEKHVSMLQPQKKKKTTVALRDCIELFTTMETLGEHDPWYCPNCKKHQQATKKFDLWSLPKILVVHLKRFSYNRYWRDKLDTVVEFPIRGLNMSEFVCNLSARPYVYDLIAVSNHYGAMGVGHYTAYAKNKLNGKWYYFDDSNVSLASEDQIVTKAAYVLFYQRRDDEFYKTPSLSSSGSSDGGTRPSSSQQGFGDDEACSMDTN
In short: as §1

Measured: log2 ratio of Biotin-Ahx-Ub-VS probe labelling

USP34, sequence (Q70CQ2 whole entry, the tested form may be a part): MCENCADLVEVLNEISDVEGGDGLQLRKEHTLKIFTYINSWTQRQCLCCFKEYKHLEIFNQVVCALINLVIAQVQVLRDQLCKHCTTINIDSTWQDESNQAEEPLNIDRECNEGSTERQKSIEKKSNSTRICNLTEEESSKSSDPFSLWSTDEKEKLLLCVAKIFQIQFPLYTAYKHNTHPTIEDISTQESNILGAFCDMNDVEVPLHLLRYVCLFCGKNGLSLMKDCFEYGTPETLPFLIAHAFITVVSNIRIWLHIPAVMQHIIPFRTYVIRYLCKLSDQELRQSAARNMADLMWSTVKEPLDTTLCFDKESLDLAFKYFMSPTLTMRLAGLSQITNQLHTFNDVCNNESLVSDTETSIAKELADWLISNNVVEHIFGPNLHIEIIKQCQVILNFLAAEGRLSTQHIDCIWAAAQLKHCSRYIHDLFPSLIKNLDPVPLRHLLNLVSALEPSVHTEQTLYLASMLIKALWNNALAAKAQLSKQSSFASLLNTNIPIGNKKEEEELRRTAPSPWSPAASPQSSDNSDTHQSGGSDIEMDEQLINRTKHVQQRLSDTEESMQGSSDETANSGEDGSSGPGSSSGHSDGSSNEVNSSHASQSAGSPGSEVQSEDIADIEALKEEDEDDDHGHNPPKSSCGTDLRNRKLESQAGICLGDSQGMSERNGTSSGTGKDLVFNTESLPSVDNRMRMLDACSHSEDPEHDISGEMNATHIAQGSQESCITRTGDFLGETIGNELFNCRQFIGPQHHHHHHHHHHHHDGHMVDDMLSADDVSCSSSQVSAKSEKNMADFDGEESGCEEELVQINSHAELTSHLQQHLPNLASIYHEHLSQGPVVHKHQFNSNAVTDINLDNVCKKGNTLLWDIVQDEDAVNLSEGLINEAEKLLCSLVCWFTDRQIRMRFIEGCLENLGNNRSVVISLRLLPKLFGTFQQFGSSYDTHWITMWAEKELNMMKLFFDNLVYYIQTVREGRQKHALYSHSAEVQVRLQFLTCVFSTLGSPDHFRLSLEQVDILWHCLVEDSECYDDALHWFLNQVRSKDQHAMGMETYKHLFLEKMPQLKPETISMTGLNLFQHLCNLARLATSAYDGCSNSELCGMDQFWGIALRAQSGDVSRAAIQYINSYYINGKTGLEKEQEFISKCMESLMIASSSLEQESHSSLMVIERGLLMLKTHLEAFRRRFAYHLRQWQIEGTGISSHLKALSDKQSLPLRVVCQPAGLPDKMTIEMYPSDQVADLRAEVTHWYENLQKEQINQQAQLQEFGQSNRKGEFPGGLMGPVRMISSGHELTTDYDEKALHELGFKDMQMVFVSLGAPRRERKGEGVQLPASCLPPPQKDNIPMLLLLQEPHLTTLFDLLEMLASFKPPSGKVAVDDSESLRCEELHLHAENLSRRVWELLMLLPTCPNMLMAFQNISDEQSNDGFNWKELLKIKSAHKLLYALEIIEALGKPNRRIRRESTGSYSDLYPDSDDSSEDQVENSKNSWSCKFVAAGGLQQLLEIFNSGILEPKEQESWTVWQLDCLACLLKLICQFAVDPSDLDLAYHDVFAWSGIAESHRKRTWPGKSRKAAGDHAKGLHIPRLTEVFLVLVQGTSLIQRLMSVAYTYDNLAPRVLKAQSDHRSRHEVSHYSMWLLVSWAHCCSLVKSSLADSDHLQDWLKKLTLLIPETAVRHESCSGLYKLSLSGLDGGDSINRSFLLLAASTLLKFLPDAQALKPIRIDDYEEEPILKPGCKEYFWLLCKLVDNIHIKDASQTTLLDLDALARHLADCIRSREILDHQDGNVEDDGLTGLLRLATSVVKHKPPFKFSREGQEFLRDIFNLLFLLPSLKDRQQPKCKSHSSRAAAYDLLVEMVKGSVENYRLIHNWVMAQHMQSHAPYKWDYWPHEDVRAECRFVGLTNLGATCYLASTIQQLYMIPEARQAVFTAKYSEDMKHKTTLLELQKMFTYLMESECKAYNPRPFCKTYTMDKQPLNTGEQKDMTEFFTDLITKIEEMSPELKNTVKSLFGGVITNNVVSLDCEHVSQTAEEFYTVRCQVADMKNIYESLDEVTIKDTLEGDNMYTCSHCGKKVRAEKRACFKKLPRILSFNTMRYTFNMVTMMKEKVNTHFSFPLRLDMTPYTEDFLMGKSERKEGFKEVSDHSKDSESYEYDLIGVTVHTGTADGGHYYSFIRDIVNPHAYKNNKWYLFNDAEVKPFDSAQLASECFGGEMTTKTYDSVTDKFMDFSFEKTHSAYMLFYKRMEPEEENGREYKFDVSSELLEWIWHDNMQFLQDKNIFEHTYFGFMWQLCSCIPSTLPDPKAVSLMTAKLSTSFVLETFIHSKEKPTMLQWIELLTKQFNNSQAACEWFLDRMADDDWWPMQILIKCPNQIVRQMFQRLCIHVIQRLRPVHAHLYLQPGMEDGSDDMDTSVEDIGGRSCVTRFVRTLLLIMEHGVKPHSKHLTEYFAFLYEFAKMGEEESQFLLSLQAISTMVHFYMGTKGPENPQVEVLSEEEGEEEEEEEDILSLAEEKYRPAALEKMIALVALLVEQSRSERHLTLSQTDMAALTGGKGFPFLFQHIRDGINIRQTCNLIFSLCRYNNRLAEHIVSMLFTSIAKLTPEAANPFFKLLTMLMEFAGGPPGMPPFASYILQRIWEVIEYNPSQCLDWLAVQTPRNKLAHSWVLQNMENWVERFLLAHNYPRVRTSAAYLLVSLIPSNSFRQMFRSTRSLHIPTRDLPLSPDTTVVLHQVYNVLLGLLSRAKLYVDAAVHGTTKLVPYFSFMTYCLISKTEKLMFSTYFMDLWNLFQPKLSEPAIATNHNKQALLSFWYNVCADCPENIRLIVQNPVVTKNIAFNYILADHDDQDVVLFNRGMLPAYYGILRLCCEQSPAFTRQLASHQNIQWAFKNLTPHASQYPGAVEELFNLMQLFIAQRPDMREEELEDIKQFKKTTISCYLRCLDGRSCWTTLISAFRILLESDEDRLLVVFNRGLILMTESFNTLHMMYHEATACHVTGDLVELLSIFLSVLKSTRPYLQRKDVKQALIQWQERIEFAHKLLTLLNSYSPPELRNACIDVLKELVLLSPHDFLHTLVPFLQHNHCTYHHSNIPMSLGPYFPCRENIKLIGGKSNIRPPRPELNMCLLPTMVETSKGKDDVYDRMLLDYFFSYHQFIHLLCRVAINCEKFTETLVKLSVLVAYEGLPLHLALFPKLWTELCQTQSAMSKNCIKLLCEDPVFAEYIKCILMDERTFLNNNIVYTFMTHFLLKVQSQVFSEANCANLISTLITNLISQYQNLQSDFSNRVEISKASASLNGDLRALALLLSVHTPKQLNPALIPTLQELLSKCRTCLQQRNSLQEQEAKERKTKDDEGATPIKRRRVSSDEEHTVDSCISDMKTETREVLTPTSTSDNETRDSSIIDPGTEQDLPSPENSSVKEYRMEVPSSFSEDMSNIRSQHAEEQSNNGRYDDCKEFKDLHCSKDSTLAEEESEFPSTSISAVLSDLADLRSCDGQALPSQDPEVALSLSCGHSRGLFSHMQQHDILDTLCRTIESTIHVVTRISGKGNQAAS

Cc1ccc(N(C(=O)CCl)C2C=CS(=O)(=O)C2)cc1 (stereo not given)
inactive: USP34 -0.0862 | USP36 -0.145 | USP38 0.105 | USP39 0.107 | USP4 0.0944
